Binding signal data for 24 molecules are collected here from paper PMC9911399, “Two distinct binding modes provide the RNA-binding protein RbFox with extraordinary sequence specificity”.

Positions count from the first letter of the chain named. The full ranking holds about 16,000 sequences; the median of “ka relative to ugcaugu” is about 0.096, and the highest 2% start at about 0.35. The sample holds the highest values, similar sequences and a random draw of the others, so the mix is not that of the screen.

The labels stand for the following.
T1: RBFOX1 RRM RbFoxmut (Fox-RRM*) (Homo sapiens, UniProt Q9NWB1 109-208, R118D;E147R;N151S;E152T)
T1 sequence: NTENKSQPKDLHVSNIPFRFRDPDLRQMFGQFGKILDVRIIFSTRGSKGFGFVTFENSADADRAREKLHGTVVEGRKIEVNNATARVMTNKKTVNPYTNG

B1: CGCGUAA (DNA:RNA)
RNA: GGGAGACCGGAAUUCAGAUUGUCCCGCGUAAUUAAAUCCCGUCGUAGCCACCA
DNA 1: CAATCTGAATTCCGGTCTCCC
DNA 2: TGGTGGCTACGACGGGATT
B2: AACGAAC (DNA:RNA)
RNA: B1 RNA with C25A, G26A, U29A, A31C
DNA 1: CAATCTGAATTCCGGTCTCCC
DNA 2: TGGTGGCTACGACGGGATT
B3: UAAUUGU (DNA:RNA)
RNA: B1 RNA with C25U, G26A, C27A, G28U, A30G, A31U
DNA 1: CAATCTGAATTCCGGTCTCCC
DNA 2: TGGTGGCTACGACGGGATT
B4: GGCUGUC (DNA:RNA)
RNA: B1 RNA with C25G, G28U, U29G, A30U, A31C
DNA 1: CAATCTGAATTCCGGTCTCCC
DNA 2: TGGTGGCTACGACGGGATT
B5: AUUCUUA (DNA:RNA)
RNA: B1 RNA with C25A, G26U, C27U, G28C, A30U
DNA 1: CAATCTGAATTCCGGTCTCCC
DNA 2: TGGTGGCTACGACGGGATT
B6: UGCAUAU (DNA:RNA)
RNA: B1 RNA with C25U, G28A, A31U
DNA 1: CAATCTGAATTCCGGTCTCCC
DNA 2: TGGTGGCTACGACGGGATT
B7: UGCAUUU (DNA:RNA)
RNA: B1 RNA with C25U, G28A, A30U, A31U
DNA 1: CAATCTGAATTCCGGTCTCCC
DNA 2: TGGTGGCTACGACGGGATT
B8: CUGCAUG (DNA:RNA)
RNA: B1 RNA with G26U, C27G, G28C, U29A, A30U, A31G
DNA 1: CAATCTGAATTCCGGTCTCCC
DNA 2: TGGTGGCTACGACGGGATT
B9: UGCCAUC (DNA:RNA)
RNA: B1 RNA with C25U, G28C, U29A, A30U, A31C
DNA 1: CAATCTGAATTCCGGTCTCCC
DNA 2: TGGTGGCTACGACGGGATT
B10: UGCCAUA (DNA:RNA)
RNA: B1 RNA with C25U, G28C, U29A, A30U
DNA 1: CAATCTGAATTCCGGTCTCCC
DNA 2: TGGTGGCTACGACGGGATT
B11: CUGCAUA (DNA:RNA)
RNA: B1 RNA with G26U, C27G, G28C, U29A, A30U
DNA 1: CAATCTGAATTCCGGTCTCCC
DNA 2: TGGTGGCTACGACGGGATT
B12: UGCCAUG (DNA:RNA)
RNA: B1 RNA with C25U, G28C, U29A, A30U, A31G
DNA 1: CAATCTGAATTCCGGTCTCCC
DNA 2: TGGTGGCTACGACGGGATT
B13: UGCAUGU (DNA:RNA)
RNA: B1 RNA with C25U, G28A, A30G, A31U
DNA 1: CAATCTGAATTCCGGTCTCCC
DNA 2: TGGTGGCTACGACGGGATT
B14: CCCUGCA (DNA:RNA)
RNA: B1 RNA with G26C, G28U, U29G, A30C
DNA 1: CAATCTGAATTCCGGTCTCCC
DNA 2: TGGTGGCTACGACGGGATT
B15: CGCGCUA (DNA:RNA)
RNA: B1 RNA with U29C, A30U
DNA 1: CAATCTGAATTCCGGTCTCCC
DNA 2: TGGTGGCTACGACGGGATT
B16: AUACCAG (DNA:RNA)
RNA: B1 RNA with C25A, G26U, C27A, G28C, U29C, A31G
DNA 1: CAATCTGAATTCCGGTCTCCC
DNA 2: TGGTGGCTACGACGGGATT
B17: CCAGGGG (DNA:RNA)
RNA: B1 RNA with G26C, C27A, U29G, A30G, A31G
DNA 1: CAATCTGAATTCCGGTCTCCC
DNA 2: TGGTGGCTACGACGGGATT
B18: CUUGUUU (DNA:RNA)
RNA: B1 RNA with G26U, C27U, A30U, A31U
DNA 1: CAATCTGAATTCCGGTCTCCC
DNA 2: TGGTGGCTACGACGGGATT
B19: AUAUGUA (DNA:RNA)
RNA: B1 RNA with C25A, G26U, C27A, G28U, U29G, A30U
DNA 1: CAATCTGAATTCCGGTCTCCC
DNA 2: TGGTGGCTACGACGGGATT
B20: AUGUAUG (DNA:RNA)
RNA: GGGAGACCGGAAUUCAGAUUGUCCAUGUAUGUUAAAUCCCGUCGUAGCCACCA
DNA 1: CAATCTGAATTCCGGTCTCCC
DNA 2: TGGTGGCTACGACGGGATT
B21: AUGUAGA (DNA:RNA)
RNA: B20 RNA with U30G, G31A
DNA 1: CAATCTGAATTCCGGTCTCCC
DNA 2: TGGTGGCTACGACGGGATT
B22: AUGUAUC (DNA:RNA)
RNA: B20 RNA with G31C
DNA 1: CAATCTGAATTCCGGTCTCCC
DNA 2: TGGTGGCTACGACGGGATT
B23: ACGUAUC (DNA:RNA)
RNA: B20 RNA with U26C, G31C
DNA 1: CAATCTGAATTCCGGTCTCCC
DNA 2: TGGTGGCTACGACGGGATT
B24: AUGUAAA (DNA:RNA)
RNA: B20 RNA with U30A, G31A
DNA 1: CAATCTGAATTCCGGTCTCCC
DNA 2: TGGTGGCTACGACGGGATT

This test deals with T1, RBFOX1 RRM RbFoxmut (Fox-RRM*). The test can be described thus: EMSA; HiTS-Eq, 1 nM pool, 10 min; buffer printed only for the single-RNA assays: 10 mM Tris pH 7.5, 150 mM NaCl, 3.4 mM EDTA, 0.001% NP-40, 30 C. As to conditions: tags: His6 N-terminal (pET28a); label: 5' 32P. In a few lines: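 Purified wild-type or mutant RbFox RRM at increasing concentrations was equilibrated with 1 nM of 5′-radiolabelled RNA carrying 7 randomized nucleotides for 10 min in 50 µL. Unbound RNA was separated by 8% native PAGE and sequenced. Relative association constants came from read-count changes of each RNA species compared with the control reaction, normalised to the cognate motif.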
(In EMSA bound probe runs differently from free probe, usually more slowly.)
Turning to B1, the binding signal is 0.114 KA relative to UGCAUGU.

Regarding B2, the binding signal is 0.0568 KA relative to UGCAUGU.

Regarding B3, the binding signal was 0.0755 KA relative to UGCAUGU. The value for B4 was 0.211 KA relative to UGCAUGU.

With B5, the binding signal is 0.13 KA relative to UGCAUGU.

With B6, the binding signal is 0.178 KA relative to UGCAUGU.

Consider B7, for which the binding signal was 0.137 KA relative to UGCAUGU. The value for B8 was 1.34 KA relative to UGCAUGU; that for B9 was 0.208 KA relative to UGCAUGU. Turning to B10, the binding signal is 0.122 KA relative to UGCAUGU. As for B11, the binding signal was 0.144 KA relative to UGCAUGU.

As to B12, the binding signal was 0.509 KA relative to UGCAUGU. As for B13, the binding signal is 1 KA relative to UGCAUGU.

Take B14: the binding signal was 0.186 KA relative to UGCAUGU. Next, B15: 0.103 KA relative to UGCAUGU.

Regarding B16, the binding signal is 0.122 KA relative to UGCAUGU. For the molecule B17, the binding signal is 0.0555 KA relative to UGCAUGU. For B18, the binding signal was 0.0932 KA relative to UGCAUGU. Turning to B19, the binding signal was 0.261 KA relative to UGCAUGU.

With B20, the binding signal is 1.19 KA relative to UGCAUGU. On to B21, for which the binding signal is 0.152 KA relative to UGCAUGU. Consider B22, for which the binding signal is 0.407 KA relative to UGCAUGU. The value for B23 was 0.185 KA relative to UGCAUGU; that for B24 was 0.169 KA relative to UGCAUGU.
